Measurements reported in PubChem BioAssay (NCATS).
Records with an inconclusive call do not appear. The source made the active and inactive calls. Unless noted, the call rests on the fitted dose curve; in most records, active means well fitted curve in the direction sought with a large enough effect; inconclusive means small, poorly fitted or top-dose-only effect, or another doubt; inactive means no such curve, though single readings can be large; an effect the other way counts as inactive or inconclusive.

Columns and labels:
[1] = molecular target: DNA polymerase III PolC-type (Bacillus subtilis (strain 168)) (UniProt P13267); assay: qHTS Validation Assay for the Inhibitors of DNA Replication in Gram-Positive Bacteria (AID 485295);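 further: PicoGreen fluorescence of double-stranded DNA made on primed circular M13 template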
How it was run: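 Reconstituted B. subtilis holoenzyme (Pol III, beta clamp, SSB, primase) was preincubated with compound at room temperature, then given single-stranded circular M13Gori plus dNTPs and NTPs. EDTA-containing PicoGreen stopped the reaction, and dsDNA product was read by fluorescence.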

[2] = molecular target: Tumor susceptibility gene 101 protein (Homo sapiens) (UniProt Q99816); assay: qHTS Validation Assay for Iinhibitors of HIV-1 Budding by Blocking the Interaction of PTAP/TSG101 (AID 485342; calls by dose curve)
How it was run: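 Tsg101 binding domain (10 uM final) in pH 7.5 HEPES/NaCl/Tween 20/EDTA/TCEP buffer was mixed with pin-transferred compounds, then FITC-labeled PTAP peptide (50 nM final) was added; after 20 min at r.t., fluorescence polarization was read.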

[3] = qHTS Validation Assay to Find Inhibitors of Chronic Active B-Cell Receptor Signaling (AID 485345; active means well fitted curve in the direction sought with a large enough effect in the main read-out, with a control signal flat, not every such curve was filed as active)
How it was run: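 TMD8 ABC-DLBCL cells with dox-inducible green luciferase–IκBα fusion and red native luciferase; compounds 46 uM–3 nM, 4 h at 37C with doxycycline in 0.5% FBS IMDM. Green/red ratio normalized to basal and 10 uM MG-132.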

[4] = molecular target: ATP-dependent 6-phosphofructokinase (Trypanosoma brucei brucei) (UniProt O15648); assay: qHTS Validation Assay to Find Inhibitors of T. brucei phosphofructokinase (AID 485368); conditions: T. brucei PFK enzyme assay, qHTS 7-point titration; at 57.5 µM (top of the series)
How it was run: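 qHTS format, up to 57 uM. PFK 1.25 nM; F6P 0.5 mM; ATP 0.1 mM; 5 mM MgCl2, 0.01% Tween20, 0.1% BSA; 0.1 M TEA pH 8.0; 45 min RT; ADP-Glo readout; no-enzyme control = full inhibition.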

[5] = Quantitative high throughput screen for delayed death inhibitors of the malarial parasite plastid, 48 hour incubation (AID 488752); further: nearly all actives have a fitted effect of over 65% in size
How it was run: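 One-generation (48 h) growth assay: a decrease in luciferase signal from an integrated reporter in P. falciparum-infected red cells (0.1% parasitemia, 2% hematocrit) after compound exposure at 37 C indicates parasite inhibition.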

[6] = molecular target: Thioredoxin reductase 1, cytoplasmic (Rattus norvegicus) (UniProt O89049); assay: qHTS Assay for Substrates of Mammalian Selenoprotein Thioredoxin Reductase 1 (TrxR1) (AID 488772);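 further: a drop in NADPH fluorescence below the no-compound background marks a TrxR1 substrate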
How it was run: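 In this dual-purpose format, potential substrates are identified from the first fluorescence read after selenite addition, not from the 8-minute delta. Rat enzyme is preincubated with NADPH and then with compound at ~22 deg C.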

[7] = molecular target: Thioredoxin reductase 1, cytoplasmic (Rattus norvegicus) (UniProt O89049); assay: qHTS Assay for Inhibitors of Mammalian Selenoprotein Thioredoxin Reductase 1 (TrxR1) (AID 488773); conditions: Potency: inhibition;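 further: drop in NADPH fluorescence over an 8 min run after selenite addition; nearly all actives have a fitted effect of over 40% in size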
How it was run: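 Inhibition is scored from the loss of NADPH fluorescence between first and last reads of an 8-min kinetic run. Selenite (400 uM) was the substrate, added after 15 min compound preincubation at room temperature.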

[8] = molecular target: M-phase phosphoprotein 8 (Homo sapiens) (UniProt Q99549); assay: qHTS Validation Assay for Inhibitors for MPP8 Chromodomain Interactions with Methylated Histone Tails (AID 488949);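 further: AlphaScreen signal from MPP8 chromodomain bound to biotinylated H3K9me3 peptide; top concentration of the series differs between compounds; nearly all actives have a fitted effect of over 55% in size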
How it was run: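 MPP8 (50 nM) was preincubated with biotinylated H3(1-18)K9me3 peptide (50 nM) in PBS pH 7.4, 0.01% Tween-20 for 30 min at room temperature, then with compounds for 30 min; binding was detected by AlphaScreen.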

[9] = molecular target: Chromobox protein homolog 1 (Homo sapiens) (UniProt P83916); assay: qHTS Validation Assay for Inhibitors of HP1-beta Chromodomain Interactions with Methylated Histone Tails (AID 488953);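 further: loss of AlphaScreen luminescence from HP1-beta binding biotinylated H3K9me3 peptide; nearly all actives have a fitted effect of over 50% in size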
How it was run: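 AlphaScreen proximity signal from streptavidin donor and nickel chelate acceptor beads (final 10 ug/mL) after 30 min dark incubation. Compounds had 30 min at room temperature with preformed complex of 50 nM HP1-beta and 50 nM b-H3(1-18)K9me3 in PBS pH 7.4 with 0.01% Tween-20.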

[10] = molecular target: Methanococcus maripaludis chaperonin (MmCpn) (UniProt Q6LX38); assay: High-Throughput Screening for Modulators of Cytosolic Chaperonin Activity: MmCpn Primary Screen (AID 488978);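 further: 50 nM MmCpn enzyme hydrolysing 30 µM ATP at 37 °C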
How it was run: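 MmCpn (50 nM final) was preincubated with compound 5 min at RT, then 30 uM ATP (final) was added and the reaction ran 10 min at 37C. ADP produced was detected by Transcreener HTRF (ex 320 nm; em 590/665 nm).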

[11] = molecular target: Transient receptor potential cation channel subfamily V member 1 (Homo sapiens) (UniProt Q8NER1); assay: HTS Assay for Compounds that Act as Enhancers of the Vanilloid Receptor 1 (AID 488979)
How it was run: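 TRPV1-expressing cells loaded with Fluo-8 calcium dye; compounds added and calcium influx read kinetically for 3 min (agonist phase), then capsaicin at EC20 added and read 2 min more for enhancement. Fluorescence ex 480/em 520 nm.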

[12] = molecular target: Thyrotropin receptor (Homo sapiens) (UniProt P16473); assay: qHTS Assay for Antagonists of the Thyroid Stimulating Hormone Receptor (AID 488980)
How it was run: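 HEK293 cells transfected with human TSHR, suspended in HEPES-buffered HBSS with 70 uM RO 20-1724, were treated with compounds plus TSH at EC80 (4 nM final). cAMP was measured by competitive HTRF (cryptate anti-cAMP antibody, cAMP-d2 acceptor).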

[13] = molecular target: D(1A) dopamine receptor (Homo sapiens) (UniProt P21728); assay: HTS Assay for Allosteric Agonists of the Human D1 Dopamine Receptor: Primary Screen for Agonists (AID 488981)
How it was run: (§1)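 Tetracycline-induced HEK293 T-REx cells force-coupled to calcium signalling were incubated overnight at 30 C and dye-loaded at room temperature. Calcium flux over 180 s after compound addition flagged agonists; a further 180 s read after EC20 dopamine flagged potentiators.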

[14] = molecular target: D(1A) dopamine receptor (Homo sapiens) (UniProt P21728); assay: HTS Assay for Allosteric Agonists of the Human D1 Dopamine Receptor: Primary Screen for Potentiators (AID 488982)
How it was run: as §1

[15] = molecular target: D(1A) dopamine receptor (Homo sapiens) (UniProt P21728); assay: HTS Assay for Allosteric Agonists of the Human D1 Dopamine Receptor: Primary Screen for Antagonists (AID 488983);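 further: calcium flux response to an EC80 dopamine challenge measured with no-wash dye; nearly all actives have a fitted effect of over 65% in size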
How it was run: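 Calcium-flux read-out in inducible HEK293 T-REx cells expressing D1, dye-loaded 30–90 min at room temperature. Kinetic reads: 180 s after compound (agonist phase), then 180 s after an EC80 dopamine challenge.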

[16] = molecular target: Flap endonuclease 1 (Homo sapiens) (UniProt P39748); assay: qHTS Validation Assay for the Inhibitors of Human Flap endonuclease 1 (FEN1) (AID 488816)
How it was run: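 Steps: add FEN1 (10 nM reagent) or buffer only; pin compounds; hold 15 min at room temperature; start with substrate, 50 nM final; read at 0 and 15 min; correct, normalize and fit a four-parameter Hill curve.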

[17] = molecular target: Beta-2 adrenergic receptor (Homo sapiens) (UniProt P07550); assay: qHTS validation assay of beta-arrestin-biased ligands of beta2-adrenergic receptor (AID 485366)
How it was run: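 Compound series up to 46 microM applied to beta2-AR/beta-arrestin Tango cells, 18 hr, 37 degrees C, 5% CO2. Read-out: tTA-driven luciferase luminescence, converted to %Activity; concentration-response curves assigned curve classes.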

[18] = molecular target: ATP-dependent 6-phosphofructokinase (Trypanosoma brucei brucei) (UniProt O15648); assay: qHTS Assay to Find Inhibitors of T. brucei phosphofructokinase: hit validation (AID 492961);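 further: luminescence reports ADP formed as PFK phosphorylates fructose-6-phosphate with ATP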
How it was run: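 PFK 1.25 nM, F6P 0.5 mM, ATP 0.1 mM, MgCl2 5 mM, 0.1 M TEA pH 8.0, Tween20 0.01%, BSA 0.1%; 45 min RT. ADP-Glo two-step detection, luminescence. qHTS titration; curve fitting with curve-class categorization.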

Measured: Potency

Chain of ATP-dependent 6-phosphofructokinase (Trypanosoma brucei brucei) (O15648 whole entry, looked up): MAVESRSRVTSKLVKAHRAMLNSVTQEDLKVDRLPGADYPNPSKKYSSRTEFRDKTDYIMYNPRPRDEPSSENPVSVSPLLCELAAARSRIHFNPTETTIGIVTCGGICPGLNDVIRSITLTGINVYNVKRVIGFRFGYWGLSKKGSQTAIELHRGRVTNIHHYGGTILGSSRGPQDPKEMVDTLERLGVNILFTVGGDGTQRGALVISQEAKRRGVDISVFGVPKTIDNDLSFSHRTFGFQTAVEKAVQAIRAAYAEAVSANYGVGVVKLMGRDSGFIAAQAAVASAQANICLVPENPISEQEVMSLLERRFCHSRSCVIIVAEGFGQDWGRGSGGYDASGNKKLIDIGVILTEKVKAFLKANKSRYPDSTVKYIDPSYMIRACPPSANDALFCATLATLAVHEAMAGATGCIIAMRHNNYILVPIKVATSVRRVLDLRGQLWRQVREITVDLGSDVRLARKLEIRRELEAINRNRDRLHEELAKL
Chain of Tumor susceptibility gene 101 protein (Homo sapiens) (Q99816 whole entry, looked up, the tested form may be a part): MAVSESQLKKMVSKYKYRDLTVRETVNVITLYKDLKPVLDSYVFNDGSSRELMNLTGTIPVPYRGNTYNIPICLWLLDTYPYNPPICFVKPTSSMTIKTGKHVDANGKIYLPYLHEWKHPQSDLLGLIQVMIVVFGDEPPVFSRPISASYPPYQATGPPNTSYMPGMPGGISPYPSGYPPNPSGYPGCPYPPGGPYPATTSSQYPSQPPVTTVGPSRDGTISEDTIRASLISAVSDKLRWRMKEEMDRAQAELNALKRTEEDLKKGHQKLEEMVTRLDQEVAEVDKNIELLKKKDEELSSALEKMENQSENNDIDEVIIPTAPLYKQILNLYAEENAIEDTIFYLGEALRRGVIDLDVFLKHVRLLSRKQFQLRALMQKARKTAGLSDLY
Chain of Transient receptor potential cation channel subfamily V member 1 (Homo sapiens) (Q8NER1 whole entry, looked up): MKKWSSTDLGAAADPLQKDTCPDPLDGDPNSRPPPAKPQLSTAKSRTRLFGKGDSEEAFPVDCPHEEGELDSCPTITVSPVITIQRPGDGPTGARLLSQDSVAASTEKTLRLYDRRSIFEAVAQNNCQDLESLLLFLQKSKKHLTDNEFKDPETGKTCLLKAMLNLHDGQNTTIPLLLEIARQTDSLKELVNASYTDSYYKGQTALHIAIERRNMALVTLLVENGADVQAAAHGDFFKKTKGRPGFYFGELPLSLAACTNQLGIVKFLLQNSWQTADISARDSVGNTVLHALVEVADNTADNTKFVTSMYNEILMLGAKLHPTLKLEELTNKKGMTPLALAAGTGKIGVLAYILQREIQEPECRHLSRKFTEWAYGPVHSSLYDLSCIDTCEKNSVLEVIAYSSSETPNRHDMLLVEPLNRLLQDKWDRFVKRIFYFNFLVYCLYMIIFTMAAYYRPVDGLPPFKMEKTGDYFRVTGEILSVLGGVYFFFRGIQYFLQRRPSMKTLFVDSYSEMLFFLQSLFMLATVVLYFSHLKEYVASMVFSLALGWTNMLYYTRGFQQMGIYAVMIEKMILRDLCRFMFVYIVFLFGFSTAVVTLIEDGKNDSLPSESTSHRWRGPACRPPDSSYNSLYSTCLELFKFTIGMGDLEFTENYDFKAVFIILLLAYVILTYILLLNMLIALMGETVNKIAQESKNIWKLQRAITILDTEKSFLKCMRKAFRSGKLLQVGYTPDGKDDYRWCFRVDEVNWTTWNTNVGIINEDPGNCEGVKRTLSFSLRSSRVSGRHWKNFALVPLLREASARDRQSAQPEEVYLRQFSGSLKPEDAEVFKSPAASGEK
Chain of Thyrotropin receptor (Homo sapiens) (P16473 whole entry, looked up): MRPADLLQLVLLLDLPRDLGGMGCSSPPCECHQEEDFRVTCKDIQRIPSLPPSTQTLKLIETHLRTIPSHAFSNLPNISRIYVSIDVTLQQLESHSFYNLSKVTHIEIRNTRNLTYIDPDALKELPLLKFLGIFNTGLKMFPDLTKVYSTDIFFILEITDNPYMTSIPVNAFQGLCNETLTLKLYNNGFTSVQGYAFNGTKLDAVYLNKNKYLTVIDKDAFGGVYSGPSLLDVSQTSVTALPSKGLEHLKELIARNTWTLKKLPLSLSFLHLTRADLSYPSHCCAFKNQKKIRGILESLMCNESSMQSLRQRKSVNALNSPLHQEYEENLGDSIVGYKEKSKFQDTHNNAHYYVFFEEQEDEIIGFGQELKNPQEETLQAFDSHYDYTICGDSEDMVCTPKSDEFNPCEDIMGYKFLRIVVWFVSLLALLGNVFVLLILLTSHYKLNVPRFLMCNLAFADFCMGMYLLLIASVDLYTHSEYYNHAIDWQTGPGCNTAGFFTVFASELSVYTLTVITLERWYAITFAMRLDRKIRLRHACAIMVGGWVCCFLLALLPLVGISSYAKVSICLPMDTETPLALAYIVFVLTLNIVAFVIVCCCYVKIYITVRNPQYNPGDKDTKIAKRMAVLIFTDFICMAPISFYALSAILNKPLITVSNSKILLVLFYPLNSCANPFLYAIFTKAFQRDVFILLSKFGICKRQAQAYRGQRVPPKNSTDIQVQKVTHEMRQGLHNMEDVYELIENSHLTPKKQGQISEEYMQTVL
Chain of Beta-2 adrenergic receptor (Homo sapiens) (P07550 whole entry, looked up): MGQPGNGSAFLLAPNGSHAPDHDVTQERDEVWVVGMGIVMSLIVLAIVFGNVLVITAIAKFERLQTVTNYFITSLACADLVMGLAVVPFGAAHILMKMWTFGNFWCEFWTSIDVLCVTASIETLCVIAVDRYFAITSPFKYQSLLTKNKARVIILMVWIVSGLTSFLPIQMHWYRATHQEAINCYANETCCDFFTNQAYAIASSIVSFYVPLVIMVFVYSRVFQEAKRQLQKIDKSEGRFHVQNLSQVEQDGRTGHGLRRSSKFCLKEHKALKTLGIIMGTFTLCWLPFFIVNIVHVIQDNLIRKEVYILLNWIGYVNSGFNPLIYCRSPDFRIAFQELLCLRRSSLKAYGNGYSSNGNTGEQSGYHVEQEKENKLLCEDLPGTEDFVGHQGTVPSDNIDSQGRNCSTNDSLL
Chain of Methanococcus maripaludis chaperonin (MmCpn) (Q6LX38 1-543): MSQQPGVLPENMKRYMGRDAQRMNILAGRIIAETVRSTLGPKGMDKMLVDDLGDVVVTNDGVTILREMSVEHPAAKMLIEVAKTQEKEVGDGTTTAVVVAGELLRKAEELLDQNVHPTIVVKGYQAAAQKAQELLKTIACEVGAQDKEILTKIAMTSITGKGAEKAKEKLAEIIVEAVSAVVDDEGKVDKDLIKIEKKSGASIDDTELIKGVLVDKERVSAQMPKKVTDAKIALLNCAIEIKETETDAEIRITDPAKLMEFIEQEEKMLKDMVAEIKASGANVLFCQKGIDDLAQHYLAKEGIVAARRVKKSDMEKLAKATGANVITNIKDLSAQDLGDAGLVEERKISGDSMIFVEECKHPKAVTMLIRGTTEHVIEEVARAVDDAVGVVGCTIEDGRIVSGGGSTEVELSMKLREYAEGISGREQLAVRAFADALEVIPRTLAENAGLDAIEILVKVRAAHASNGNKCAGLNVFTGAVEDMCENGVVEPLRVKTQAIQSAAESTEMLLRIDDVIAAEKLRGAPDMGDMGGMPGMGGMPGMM
Chain of Chromobox protein homolog 1 (Homo sapiens) (P83916 whole entry, looked up): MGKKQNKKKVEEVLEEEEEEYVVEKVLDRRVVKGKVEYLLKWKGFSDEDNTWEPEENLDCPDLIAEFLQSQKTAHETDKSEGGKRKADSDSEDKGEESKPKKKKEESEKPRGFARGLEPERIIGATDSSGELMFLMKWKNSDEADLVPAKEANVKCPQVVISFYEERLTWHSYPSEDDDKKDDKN
Chain of D(1A) dopamine receptor (Homo sapiens) (P21728 whole entry, looked up): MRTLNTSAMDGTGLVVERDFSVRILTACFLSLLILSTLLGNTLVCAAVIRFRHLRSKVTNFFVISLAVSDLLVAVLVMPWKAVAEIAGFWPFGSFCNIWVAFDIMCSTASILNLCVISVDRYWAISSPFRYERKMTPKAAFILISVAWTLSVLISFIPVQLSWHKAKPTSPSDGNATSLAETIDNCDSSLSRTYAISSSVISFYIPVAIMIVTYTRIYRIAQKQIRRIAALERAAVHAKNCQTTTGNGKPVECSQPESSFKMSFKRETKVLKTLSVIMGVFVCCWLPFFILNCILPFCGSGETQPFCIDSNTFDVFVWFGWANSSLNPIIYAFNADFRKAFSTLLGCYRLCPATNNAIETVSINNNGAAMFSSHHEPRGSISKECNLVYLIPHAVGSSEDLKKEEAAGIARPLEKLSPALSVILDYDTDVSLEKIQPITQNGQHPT
Chain of Thioredoxin reductase 1, cytoplasmic (Rattus norvegicus) (O89049 whole entry, looked up): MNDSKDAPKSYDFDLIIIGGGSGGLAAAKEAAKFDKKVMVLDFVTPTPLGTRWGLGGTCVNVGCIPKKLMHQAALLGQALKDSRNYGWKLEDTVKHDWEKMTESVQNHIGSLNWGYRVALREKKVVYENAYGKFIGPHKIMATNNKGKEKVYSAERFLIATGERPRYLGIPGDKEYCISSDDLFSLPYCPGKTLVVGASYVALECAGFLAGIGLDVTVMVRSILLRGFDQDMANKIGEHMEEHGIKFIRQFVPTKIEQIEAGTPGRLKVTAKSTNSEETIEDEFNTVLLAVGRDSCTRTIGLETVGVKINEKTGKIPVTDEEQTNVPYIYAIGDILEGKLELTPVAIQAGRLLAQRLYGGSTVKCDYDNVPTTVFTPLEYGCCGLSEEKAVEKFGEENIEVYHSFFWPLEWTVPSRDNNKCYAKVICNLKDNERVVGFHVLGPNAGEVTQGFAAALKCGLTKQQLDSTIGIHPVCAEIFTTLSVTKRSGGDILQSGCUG
Chain of Flap endonuclease 1 (Homo sapiens) (P39748 whole entry, looked up): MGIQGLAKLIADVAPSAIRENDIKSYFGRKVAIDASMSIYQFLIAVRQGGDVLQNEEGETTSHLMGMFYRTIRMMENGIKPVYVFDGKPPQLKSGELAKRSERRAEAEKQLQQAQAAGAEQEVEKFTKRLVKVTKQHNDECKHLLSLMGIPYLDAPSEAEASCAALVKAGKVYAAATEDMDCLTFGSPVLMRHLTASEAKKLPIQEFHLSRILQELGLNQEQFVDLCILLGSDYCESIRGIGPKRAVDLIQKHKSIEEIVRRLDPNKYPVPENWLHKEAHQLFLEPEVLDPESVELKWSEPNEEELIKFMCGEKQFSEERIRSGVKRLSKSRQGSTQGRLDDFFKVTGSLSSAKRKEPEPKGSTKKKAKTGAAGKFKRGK

Clc1cnc(Oc2ccc(Oc3ncc(Cl)cc3Cl)cc2)c(Cl)c1
not listed: [16] | [17] | [18]
inactive: all other assays above

O=C(O)CC[N+](=O)[O-]
not listed: [12] | [17] | [18]
inactive: all other assays above

NC(=NCCC[C@H](N)C(=O)O)N[N+](=O)[O-]
not listed: [16] | [18]
inactive: all other assays above

NC(=O)CN1CC(O)CC1=O (stereo not drawn)
not listed: [4] | [16] | [17]
inactive: all other assays above

C[C@@H](N)Cc1cnc[nH]1
not listed: [16] | [17] | [18]
inactive: all other assays above

O=C(N[C@H]1CN2CCC1CC2)c1ccc(Cl)cc1
not listed: [5] | [11] | [12] | [16] | [18]
inactive: all other assays above

C[C@@H]1O[C@H](C[N+](C)(C)C)C[C@H]1O
not listed: [16] | [18]
inactive: all other assays above

NC(CCP(=O)(O)O)C(=O)O (stereo not drawn)
not listed: [16] | [18]
inactive: all other assays above

CS(=N)(=O)CC[C@H](N)C(=O)O (stereo partly drawn)
not listed: [9] | [16] | [18]
inactive: all other assays above

CC(Cc1ccc(O)cc1)NCC(O)c1cc(O)cc(O)c1 (stereo not drawn)
not listed: [4] | [16] | [17] | [18]
inactive: all other assays above

O=C(Cc1ccc(Cl)c(Cl)c1)N1CCCCC1CN1CCCC1 (stereo not drawn)
not listed: [5] | [16] | [18]
inactive: all other assays above

S=C(NC1CCCCC1)N1CCC(c2cnc[nH]2)CC1
not listed: [9] | [11] | [16] | [17] | [18]
inactive: all other assays above

O=C(O)[C@@H]1CCN1
not listed: [16] | [17] | [18]
inactive: all other assays above
